Data: PubChem BioAssay (NCATS)
Calls of active or inactive are those of the source. Calls come from the whole dose curve; as a rule, active = well fitted curve in the direction sought with a large enough effect; inconclusive = small, poorly fitted or top-dose-only effect, or another doubt; inactive = no such curve, though single readings can be large or run the other way.

experiment: Cellular Toxicity (caspase-3) BJ (AID 658); conditions: BJ fibroblasts, luminescence; Potency: caspase-3 activation; series mostly up to 91.7 µM; caspase-3 activation: at the top concentration;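 note: 0% = DMSO basal and 100% = 10 µM staurosporine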
From the text: NIH Chemical Genomics Center [NCGC]
NIH Molecular Libraries Screening Centers Network [MLSCN]
National Institutes of Environmental Health Sciences [NIEHS]
National Toxicology Program [NTP]
We have developed a 1536-well cell-based assay for quantitative high throughput screening (qHTS) against a number of cell lines to determine in vitro caspase 3/7 activity of small molecules. This particular assay uses BJ cell line which is derived from normal human foreskin fibroblast.
NCGC Assay Protocol Summary:
The Caspase-Glo 3/7 assay (Promega) is a homogeneous method to measure caspase-3 and caspase-7 activities in cultured cells. The quantitation of caspase 3/7 activity is based on the cleavage of a peptide-aminoluciferin substrate. After caspase cleaves the substrate the free aminoluciferin is liberated and serves as the substrate of luciferase, which generates the light. The luminescent signal is proportional to amount of caspase 3/7 activity present.
Using the Caspase-Glo 3/7 assay, the amount of caspase 3/7 activity was measured in the BJ cell line with complete culture medium following compound treatment for 16 hours. The assay was performed in opaque white 1536-well plates. In the screen, staurosporine and tamoxifen were used as positive controls. Library compounds were measured for their ability to cause the activation of caspase 3/7 in the cell line, as reflected by an increase in luminescence signal, in a concentration-dependent manner. Data were normalized to the controls for basal activity (DMSO only) and 100% stimulation (10 uM staurosporine). AC50 values were determined from concentration-response data modeled with the standard Hill equation.
qHTS protocol for caspase 3/7 assay in the BJ cells
[Step] [Parameter] [Value] [Description]
1. Reagent; 5 uL; 1000 the BJ cells/well
2. Time; 5 hr; 37 °C incubation
4. Controls; 23 nL; Tamoxifen 0.23 uM to 100 uM & staurosporine 1.4 pM to 100 uM
5. Time; 16 hr; 37 °C incubation
6. Reagent; 5 uL; Caspase-Glo 3/7 reagent
7. Time; 1 hr; Room Temperature
8. Detection; Luminescence; Viewlux plate reader
Keywords: caspase 3/7, apoptosis, the BJ cell line, luminescence, NTPHTS, NTPHTS_NCGC, NIEHS, EPA, DSSTox, MLSMR, MLSCN, NIH Roadmap, qHTS, NCGC

Compound	caspase-3 activation
CC(=O)Nc1cccc(C)c1	-0.104% (inactive)
O=C(O)/C=C/c1ccc(/C=C/C(=O)O)cc1	-8.97% (inactive)
OCC(CBr)(CBr)CBr	0.0382% (inactive)
Cc1ccccc1OCC1CO1 (stereo not given)	1.03% (inactive)
O=c1[nH]ncc2ccccc12	1.05% (inactive)
Clc1nc2ccccc2nc1Cl	-0.308% (inactive)
CC(=O)c1ccc(Cl)c(Cl)c1Cl	-0.781% (inactive)
Oc1cc(Cl)cc(Cl)c1Cl	0.958% (inactive)
CCCCCCc1ccc(-c2ccc(C#N)cc2)cc1	0.762% (inactive)
NC(=O)Nc1nc2ccccc2[nH]1	-0.217% (inactive)
NC(=O)c1ccc([N+](=O)[O-])cc1	1.01% (inactive)
c1ccc2c(c1)ccc1ccccc12	0.713% (inactive)
COc1cc(-c2ccc(N=C=O)c(OC)c2)ccc1N=C=O	-2.75% (inactive)
Cc1ccc(S(N)(=O)=O)cc1	0.448% (inactive)
Cc1ccc2ccc3cccc4ccc1c2c34	-0.51% (inactive)
Cc1ccc(O)c(N)c1	-1.17% (inactive)
C/C(Cl)=C/CCl	0.119% (inactive)
C/C=C1/C(=O)C[C@H]2[C@@H]3CCC4=CC(=O)CC[C@]4(C)[C@H]3CC[C@]12C	-2.82% (inactive)
Oc1c(Cl)cc(Cl)c(Cl)c1Cl	-2.66% (inactive)
O=C(Cl)c1ccc([N+](=O)[O-])cc1	1.27% (inactive)

Compound	caspase-3 activation
Nc1cc([N+](=O)[O-])ccc1O	1.37% (inactive)
Nc1ccccc1O	2.92% (inactive)
CC(C)COC(=O)COc1cc(Cl)c(Cl)cc1Cl	-0.525% (inactive)
O=[N+]([O-])c1ccccc1Nc1ccccc1	-0.573% (inactive)
COc1ccc(C)cc1N	-0.148% (inactive)
Cc1cc2nc(N)sc2cc1C	-8.71% (inactive)
O=C(O)c1cc(N=Nc2ccc([N+](=O)[O-])cc2)ccc1O	-7.7% (inactive)
O=[N+]([O-])c1cc(Cl)c(Cl)c(Cl)c1Cl	-2.11% (inactive)
Nc1cnn([C@@H]2O[C@H](CO)[C@@H](O)[C@H]2O)c(=O)n1	-0.626% (inactive)
O=[N+]([O-])c1ccc(F)cc1F	0.951% (inactive)
Cc1cc(=O)oc2cc(O)cc(O)c12	-1.12% (inactive)
CCCC(=O)OC(=O)CCC	1.3% (inactive)
Oc1ccc(O)c2c(O)cccc12	-0.977% (inactive)
Nc1ccc(-c2ccc(N)c(O)c2)cc1O	-1.11% (inactive)
Cc1ccc(N)cc1[N+](=O)[O-]	0.667% (inactive)
C1CCCNCC1	-1.1% (inactive)
CCCCC(CC)COCCCN (stereo not given)	2.01% (inactive)
CCC(Cl)CC(Cl)C(Cl)C(Cl)C(Cl)C(C)Cl (stereo not given)	0.284% (inactive)
CC(CCC(=O)O)(c1ccc(O)cc1)c1ccc(O)cc1	-1.04% (inactive)
CCCCCCCCC1CO1 (stereo not given)	1.46% (inactive)
